Experimental findings from PubChem BioAssay (NCI) are described below.

Holding throughout (assay): NCI-60 one-dose screen, 48 h (100 = growth as untreated, 0 = no growth, -100 = all killed)
Common to all, as to settings: 10 µM unless noted

In experiment [1] the test system is SK-MEL-2 melanoma.
For experiment [2], the system named is EKVX NSCLC.
Experiment [3] concerns SN12C renal.
Experiment [4] concerns UO-31 renal.
Experiment [5] concerns TK-10 renal.
Experiment [6] has as its system ACHN renal.
Experiment [7] deals with CAKI-1 renal.
For experiment [8], the system named is A498 renal.
The subject of experiment [9] is CCRF-CEM leukemia.
The test system of experiment [10] is MOLT-4 leukemia.

Molecules are shown by their SMILES. The panel holds about 83,000 compounds, 20% with a hit somewhere; the sample as a whole holds those more often.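 Each cell line was grown in a 96-well plate and treated with one concentration of compound for 48 hours. Values below 10 were considered active.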 Unmarked numbers belong to inactive results. Activity calls are given as the source filed them.

For the compound `Cc1cc(O)ccc1Sc1ccccc1[N+](=O)[O-]`, the growth is 99.4% in experiment [1]; 74.8% in [2]; 92.3% in experiment [3]; 52.7% in [4]; 90.6% in [5]; 87.4% in experiment [6]. Besides, the growth in [7] is 89.8%; in experiment [8], 87.6%; in experiment [9], 93.5%; in experiment [10], 115%.

As for `NC(=O)N/N=C\c1ccc([N+](=O)[O-])o1`, the growth is 114% in experiment [1]; 75.2% in [2]; 104% in experiment [3]; 85.2% in experiment [4]; 113% in [5]; 98.8% in experiment [6]. Further, the growth in experiment [7] is 86.9%; in [8], 90.1%; in experiment [9], 19.9%; in [10], 103%.

On to `CC(C)(c1ccccc1)c1cc(O)c(C(C)(C)c2ccccc2)cc1O`, for which the growth is 10.4% in experiment [1]; 33% in experiment [2]; 22.4% in experiment [3]; 17.2% in experiment [4]; 36.1% in experiment [5]; 44% in [6]. Also, the growth in experiment [7] was 31.6%; in experiment [8] it was 8.74% (active); in experiment [9], 15.3%; in experiment [10], -17.8% (active).

For `C=CCOC(=O)C1=C(C)NC2=C(C(=O)CCC2)C1c1ccc(F)cc1` (stereo not given), the growth in experiment [1] is 101%; in [2], 102%; in [3] it was 92.1%; in experiment [4], 76.1%; in experiment [5] it was 111%; in [6], 89.6%. Moreover, the growth in experiment [7] was 84.7%; in experiment [8], 99.3%; in experiment [9] it was 98.1%; in [10], 93.6%.

`Cc1ccc(C(CN(C)C)C(=O)c2ccccc2)cc1` (stereo not given): the growth is 49.7% in experiment [1]; 68.7% in experiment [2]; 36.4% in experiment [3]; 53.5% in experiment [4]; 44.8% in experiment [5]; -2.93% (active) in experiment [6]. For the same compound, the growth in [7] is 52.4%; in experiment [8], 60.6%; in experiment [9], -9.16% (active); in experiment [10] it was -9.61% (active).

As to `CC(C)(C)[Si](C)(C)OC1[C@@H](O[Si](C)(C)C(C)(C)C)[C@@H](CNC(=O)NC(=O)NC(=O)CI)O[C@H]1n1cnc2c(NC(=O)Nc3ccccc3)ncnc21` (stereo not given in full), the growth in [1] was 92.8%; in [2] it was 56.5%; in experiment [3], 84.1%; in experiment [4], -89.2% (active); in experiment [5], 46.6%; in experiment [6] it was -22.7% (active). Further, the growth in experiment [7] was 47.8%; in [8], 73.8%; in [9] it was -38.5% (active); in experiment [10], 29.6%.

For the compound `CCCCCCCCCCCCCCCCCC1=NCCN1CCO`, the growth was 88.9% in experiment [1]; 78.2% in experiment [2]; 86% in experiment [3]; 48.7% in [4]; 87.9% in [5]; 60.7% in experiment [6]. For the same compound, the growth is 55.7% in experiment [7], 106% in [8], 53.9% in experiment [9] and 30.3% in experiment [10].

With `c1cn2cc(-c3ccc4ncn(C5CCCCC5)c4c3)nc(-c3ccc4c(c3)ncn4C3CCCCC3)c2n1`, the growth in experiment [1] is -65.6% (active); in [2], -13.1% (active); in experiment [3] it was -54.6% (active); in [4], -85.4% (active); in [5] it was -59.3% (active); in experiment [6] it was -58.8% (active). For the same compound, the growth in experiment [7] was 17.2%; in experiment [8], -88.1% (active); in experiment [9] it was 4.28% (active); in experiment [10], -30.5% (active).

Consider `Clc1cccc(CNc2c3ccccc3nc3ccccc23)c1`, for which the growth is 77.3% in experiment [1]; 27.2% in experiment [2]; 23.6% in experiment [3]; 16% in experiment [4]; 52.1% in [5]; 15.7% in experiment [6]. Further, the growth is 28.2% in [7], -3.08% (active) in experiment [8], 18.1% in experiment [9] and 1.13% (active) in experiment [10].

`O=c1oc2ccccc2cc1-c1cc(-c2ccc(-c3cc(-c4cc5ccccc5oc4=O)nc(-c4cc5ccccc5oc4=O)c3)cc2)cc(-c2cc3ccccc3oc2=O)n1`: the growth in experiment [1] was 106%; in experiment [2] it was 96%; in experiment [3] it was 102%; in [4], 88.3%; in experiment [5], 129%; in experiment [6] it was 100%. Moreover, the growth in [7] was 105%; in experiment [8], 98.1%; in [9], 92.9%; in experiment [10], 86.8%.

As to `COc1ccc(-c2nc(SCCC(C)C)nc(Nc3ccc(C(=O)O)cc3)c2C#N)cc1`, the growth in experiment [1] is 70%; in experiment [2], 87.7%; in experiment [3] it was 90.6%; in [4], 67%; in [5], 86.7%; in [6], 83.9%. Besides, the growth in experiment [7] is 92.1%; in [8], 62.5%; in experiment [9] it was 73.5%; in experiment [10], 78.7%.

With `C=C(c1ccc(C(=O)NCCCn2ccnc2)cc1)c1cc2c(cc1C)C(C)(C)CCC2(C)C`, the growth in [1] was 55.9%; in [2], 27.1%; in [3], 19.5%; in experiment [4] it was -20.4% (active); in experiment [5], 84.9%; in experiment [6] it was -16.6% (active). For the same compound, the growth was -35.6% (active) in experiment [7], 116% in experiment [8], 13.5% in experiment [9] and 11.1% in experiment [10].

`N=c1nc(N2CCCCC2)cc(N)n1O`: the growth in [1] is 118%; in experiment [2] it was 108%; in [3], 98.8%; in [4], 104%; in experiment [5], 112%; in [6], 97.5%. In addition, the growth in [7] was 101%; in experiment [8] it was 117%; in experiment [9], 112%; in experiment [10], 93%.

For `O=C(Nc1ccccc1)c1cc2ccccc2s1`, the growth in experiment [1] is 72.2%; in experiment [2] it was 85.5%; in experiment [3], 91.4%; in [4], 71.2%; in [5], 98.7%; in [6] it was 94.2%. Besides, the growth in experiment [7] was 78.8%; in [8] it was 91.7%; in [9], 44.3%; in [10] it was 83.3%.

As for `COc1cccc(/C=N\Nc2ccc([N+](=O)[O-])cn2)c1O`, the growth is 77.1% in experiment [1]; 83.9% in experiment [2]; 55% in experiment [3]; 26.9% in experiment [4]; 73.5% in experiment [5]; 28.5% in [6]. Moreover, the growth is 27.8% in experiment [7], 39.8% in experiment [8], 79.3% in experiment [9] and 58% in experiment [10].

On to `CS(=O)(=O)c1ccc(C(=O)N/N=C/c2ccccc2Cl)cc1`, for which the growth is 104% in experiment [1]; 97% in experiment [2]; 98.3% in experiment [3]; 84.3% in experiment [4]; 110% in experiment [5]; 108% in [6]. The growth in [7] is 97.8%; in [8], 91.3%; in experiment [9], 108%; in experiment [10], 67.7%.

`COc1cc2c(=O)n(CCCN(C)C)c3c4cc[nH]c4ncc3c2cc1OC`: the growth in [1] was 71.5%; in [2], 51.1%; in experiment [3] it was 33.9%; in experiment [4] it was 34.1%; in [5], 53.7%; in experiment [6], 26.6%. In addition, the growth was 84.5% in experiment [7], 18.8% in experiment [8], 34.5% in [9] and -6.64% (active) in [10].

Regarding `COc1cccc(/C(C)=N/NC(=O)CSc2nc3ccccc3c(=O)n2CCc2ccc(S(N)(=O)=O)cc2)c1`, the growth was 30% in experiment [1]; 96.9% in experiment [2]; 39.6% in experiment [3]; 98.9% in [4]; 32.3% in experiment [5]; 85% in [6]. In addition, the growth in experiment [7] was 70.5%; in experiment [8], 72.1%; in experiment [9] it was 22.3%; in [10], 14.4%.

`CCN(CC)CCCC(C)Nc1ccnc2ccc(Oc3ccccc3)cc12` (stereo not given): the growth in experiment [1] was 112%; in [2] it was 85.5%; in [3], 79.1%; in experiment [4], 68.5%; in experiment [5] it was 93.5%; in [6] it was 67.1%. In addition, the growth was 79% in [7], 48.4% in experiment [8], 72.5% in [9] and 62.6% in experiment [10].

Consider `CN1C(=O)N(C)C2C1NN=c1s/c(=C\c3ccc(C(F)(F)F)cc3)c(=O)n12` (stereo not given), for which the growth was 47.7% in [1]; 45.2% in experiment [2]; 41.2% in experiment [3]; 49.6% in [4]; 55.5% in [5]; 44.6% in [6]. Besides, the growth in experiment [7] was 29.6%; in experiment [8] it was 18.4%; in [9] it was 11.7%; in experiment [10], 37.2%.

`Cc1ccc([C@H]2c3[nH]c4ccccc4c3C[C@H]3C(=O)N(CCCCCCC(=O)NO)CC(=O)N23)cc1`: the growth in [1] is 56.7%; in experiment [2] it was 76.2%; in experiment [3] it was 67.6%; in experiment [4] it was 57.2%; in experiment [5], 58.7%; in [6], 75.1%. The growth in [7] was 51.2%; in [8], 61.9%; in [9], 15.2%; in experiment [10], 10.9%.

For the compound `O=C(Nc1ccc(Cl)cc1)c1cc(-c2ccc(Cl)cc2)c2sc(=O)[nH]c2n1`, the growth in experiment [1] is -29.3% (active); in experiment [2], 9.13% (active); in experiment [3] it was -9.7% (active); in experiment [4], -5.54% (active); in experiment [5] it was 0.672% (active); in [6], 0.731% (active). Besides, the growth is 8.17% (active) in experiment [7], -43.8% (active) in experiment [8], 5.46% (active) in [9] and -24.2% (active) in experiment [10].

As for `CCCCSc1ncnc2c1ncn2C1CCCCO1` (stereo not given), the growth is 104% in experiment [1]; 115% in experiment [2]; 103% in [3]; 91.2% in [4]; 109% in experiment [5]; 110% in experiment [6]. Further, the growth is 110% in experiment [7], 94.6% in experiment [8], 99.6% in experiment [9] and 96.9% in experiment [10].

`NC(=O)c1ccc[n+](Cc2ccccc2)c1`: the growth in experiment [1] was 110%; in experiment [2], 94%; in [3], 101%; in experiment [4], 93.8%; in experiment [5], 108%; in experiment [6], 103%. For the same compound, the growth in experiment [7] was 97.9%; in experiment [8], 74.5%; in experiment [9], 93.9%; in experiment [10], 49%.

As for `Fc1cc(-c2cnc3nonc3n2)c(Cl)cc1Cl`, the growth is 102% in experiment [1]; 102% in experiment [2]; 91.8% in experiment [3]; -28.3% (active) in [4]; 72.4% in [5]; 18.1% in [6]. Besides, the growth was 85% in experiment [7], 95.7% in experiment [8], -12.7% (active) in experiment [9] and 20.2% in experiment [10].

`Cc1ccc(C)c(NC(=O)c2sc3c(=O)[nH]cnc3c2C)c1`: the growth in experiment [1] is 41.4%; in experiment [2], 85%; in experiment [3], 101%; in experiment [4], 74.9%; in experiment [5] it was 77.8%; in [6], 116%. Further, the growth in experiment [7] was 64.5%; in [8], 70.3%; in experiment [9], 83.1%; in experiment [10], 69.9%.

In the case of `COc1ccc(-n2c(COc3ccc(F)cc3)n[nH]c2=S)cc1`, the growth in experiment [1] is 33.1%; in experiment [2], 107%; in experiment [3], 84.4%; in [4], 107%; in experiment [5], 101%; in experiment [6] it was 99.7%. Moreover, the growth in [7] was 104%; in experiment [8], 108%; in experiment [9], 143%; in [10] it was 114%.
